From PubChem BioAssay AID720509 (The Scripps Research Institute Molecular Screening Center, 2013)
Screen size: about 370,000 compounds; about 760 (0.21%) were called active. The list comes from a sample in which actives are over-represented; it also holds similar structures and randomly drawn compounds. Unmarked numbers belong to inactive results.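 Rule for the calls: active = inhibition above a per-campaign cutoff: mean of compounds within control limits plus 3 SD (cut at about 15% in these data); inactive = the rest.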

These molecules were tested against Fibrinogen beta chain (Homo sapiens) (UniProt P02675) (assay: inhibitors of Tn6 peptide binding to fibrin DD(E), primary screen, biochemical, fluorescence polarization, human fibrin, Tn6 probe (AID 720509;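 note: 0% = median of all compound wells on the plate and 100% = blocking peptide control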)). Conditions: Fibrin DD(E) TRITC-Tn6 fluorescence polarization displacement; at 8.3 µM; active compounds read high.
Chain of Fibrinogen beta chain (Homo sapiens) (P02675 whole entry, looked up): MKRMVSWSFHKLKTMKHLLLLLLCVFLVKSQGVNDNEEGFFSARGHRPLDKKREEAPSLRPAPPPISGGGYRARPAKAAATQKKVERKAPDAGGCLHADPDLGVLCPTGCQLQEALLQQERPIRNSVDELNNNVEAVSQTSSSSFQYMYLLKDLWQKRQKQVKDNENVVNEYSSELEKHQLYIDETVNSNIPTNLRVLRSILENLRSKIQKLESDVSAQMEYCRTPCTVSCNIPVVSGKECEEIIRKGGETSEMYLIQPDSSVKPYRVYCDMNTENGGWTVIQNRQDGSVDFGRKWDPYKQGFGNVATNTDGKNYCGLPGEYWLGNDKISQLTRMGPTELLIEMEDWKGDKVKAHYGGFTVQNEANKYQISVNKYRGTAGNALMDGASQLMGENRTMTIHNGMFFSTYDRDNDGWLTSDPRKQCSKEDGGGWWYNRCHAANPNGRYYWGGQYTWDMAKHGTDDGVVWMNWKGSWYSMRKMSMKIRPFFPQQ

Row | Compound | inhibition
1 | CC(C)Cc1ccc(S(=O)(=O)N2CCN(C(=O)c3ccco3)CC2)cc1 | 0.21%
2 | C[C@H]([C@@H](O)[C@@H](O)[C@@H](C)C(C)(C)C)[C@H]1CC[C@H]2C3CC[C@H]4C[C@H](OS(=O)(=O)O)[C@@H](OS(=O)(=O)O)C[C@]4(C)[C@H]3CC[C@]12C (stereo partly drawn) | 3.35%
3 | Cc1ccc(-c2nc(C)sc2CC(=O)O)cc1 | 16.2% (active)
4 | O=C(NCCNc1ccccc1[N+](=O)[O-])c1ccccc1F | 16.1% (active)
5 | CSc1ccccc1OCc1cc(C(=O)N2C[C@H]3CC[C@H]2C3)no1 | 8.52%
6 | CC(=O)Nc1ccc(OCCC[n+]2cccc(C(=O)[O-])c2)cc1 | -1.3%
7 | COc1ccc(CC(=O)Nc2c3c(nn2-c2cccc(Cl)c2)CS(=O)C3)cc1 (stereo not drawn) | -10.3%
8 | Cc1cc(C)c2nc(N3CCC(C(=O)NCCN4CCOCC4)CC3)sc2c1 | -1.61%
9 | Cc1ccccc1OCC(=O)Nc1nnc(S(=O)(=O)N2CCCC2)s1 | 3.91%
10 | COCCn1c(SCC(=O)Nc2ccc3c(c2)CCC3)nc2ccccc2c1=O | -3.38%
11 | COC(=O)c1cc(NC(=O)c2cc(C(C)(C)C)nn2Cc2cccc(C)c2)ccc1N1CCOCC1 | 4.88%
12 | Cc1oc2nc(SCC(=O)Nc3ccc(S(N)(=O)=O)cc3)nc(NC(=O)c3ccccc3)c2c1C | 24.4% (active)
13 | CCc1nc2c(OCc3ccc(C(F)(F)F)cc3)cccn2c1N(C)C(=O)CC(C)C | 3.22%
14 | C=CCNC(=S)N1CCN(CCN=Cc2c(C)[nH]n(-c3ccc([N+](=O)[O-])cc3)c2=O)CC1 | -4.37%
15 | O=C(Nc1cccc(-c2nc3ccccc3[nH]2)c1)c1ccc(C(=O)Nc2cccc(-c3nc4ccccc4[nH]3)c2)cc1 | 19.9% (active)
16 | COc1ccc(C)cc1NC(=S)Nc1ccccc1SC | -8.72%
17 | Cc1nn(C)cc1N1C(=O)c2cccc3c(N)ccc(c23)C1=O | 19.6% (active)
18 | O=C(c1ccc2c(c1)N(Cc1ccc(F)cc1)C(=O)CS2)N1CCOCC1 | -0.8%
19 | Cc1nnsc1S(=O)(=O)Cc1ccccc1Cl | 16.3% (active)
20 | Cc1cc(-c2nnc(SCC(=O)Nc3ccc(S(N)(=O)=O)cc3)n2N)n[nH]1 | -3.55%

Row | Compound | inhibition
21 | O=C(OCCOc1ccccc1Cl)c1cc(S(=O)(=O)N2CCCCC2)ccc1N1CCOCC1 | -7.85%
22 | Cc1ccc(S(=O)(=O)NC2(C(F)(F)F)NC(=O)N(CCc3ccccc3)C2=O)cc1 (stereo not drawn) | 1.91%
23 | O=C(Nc1ccc(Cl)cc1)Nc1ccc(Oc2cccnc2)nc1 | -12.2%
24 | C/C(N)=C(/C#N)C(=O)COC(=O)CNS(=O)(=O)c1ccc(C)cc1 | 4.06%
25 | COc1ccc(NC(=O)C2=NNC(=O)CC2)cc1S(=O)(=O)N1CCCCC1 | 3.03%
26 | COc1ccc(CNc2c(CO)cnc3c2cnn3C)cc1 | -2.59%
27 | COc1ccccc1N(CCOc1ccccc1)S(=O)(=O)c1ccccc1 | 5.19%
28 | O=S(=O)(NCc1ccccc1Cl)c1cnc[nH]1 | -4.95%
29 | Cc1ccc(NC(=O)C(C)Sc2nnc(C3CC3)n2C2CC2)cc1S(=O)(=O)N1CCOCC1 (stereo not drawn) | -3.46%
30 | CN1c2ccc(C=O)c3c(C=O)ccc(c23)N(C)C1(C)C | 29.5% (active)
31 | Cc1ccc(NC(=O)CN2CCc3ccccc3C2)cc1 | 15.8% (active)
32 | O=C(CC(NC(=O)c1ccccc1)c1ccccc1)Nc1ccc(F)c(F)c1 (stereo not drawn) | 6.57%
33 | Cn1c(SCC(=O)NC2CCCCC2)nnc1-c1ccc(N)cc1 | 1.64%
34 | NS(=O)(=O)c1ccc(CNC(=O)c2ccc(Cl)cc2[N+](=O)[O-])cc1 | 9.9%
35 | CCCC1(C(=O)OCC)NC(c2ccc(N(C)C)cc2)C2C(=O)N(c3ccc4c(c3)OCCO4)C(=O)C21 (stereo not drawn) | -9.09%
36 | COc1ccc(S(=O)(=O)N(CCCN2CCCC2=O)Cc2cc3c(C)ccc(C)c3[nH]c2=O)cc1 | -7.91%
37 | O=C(c1c(F)cccc1F)N1CCN(c2ncc(Br)cn2)CC1 | -1.65%
38 | N#CC1=C(N)Oc2c(sc3ccccc23)C1c1ccco1 (stereo not drawn) | 3.91%
39 | CCc1cc(-c2nnc(SCC(=O)NC3CC3)n2C)cs1 | 18.6% (active)
40 | O=C(NCc1nnc(SCC(=O)N2CCCCCC2)o1)c1ccc(F)cc1 | 4%

Row | Compound | inhibition
41 | CCOC(=O)C1CCCN(Cc2nc(N)nc(Nc3ccc(C)cc3)n2)C1 (stereo not drawn) | -3.73%
42 | COC(=O)C1CN(Cc2cn(Cc3ccc(F)cc3)nn2)CCS(=O)(=O)N1Cc1ccc(Cl)cc1 (stereo not drawn) | 10.6%
43 | Cc1cc(C)c2nc(NC(=O)C3CCCO3)sc2c1 (stereo not drawn) | 15.3% (active)
44 | COCC(C)n1c(C)cc(C(=O)COc2ccc(C)nc2[N+](=O)[O-])c1C (stereo not drawn) | 2.28%
45 | CCn1nnc2cc(C(=O)Nc3ccc(C(=O)OC(C)C)cc3)ccc21 | -3.39%
46 | CC(C)NC(=O)c1ccccc1S(=O)c1ccccc1C#N (stereo not drawn) | -6.4%
47 | COc1cc(NC(=O)c2ccc(CNc3c(N4CCCC4)c(=O)c3=O)cc2)cc(OC)c1OC | 17.7% (active)
48 | COc1ccc(NC(=S)N2N=CCC2c2ccccc2)cc1 (stereo not drawn) | 4.08%
49 | O=C(NCCCNc1ccc([N+](=O)[O-])cc1Cl)c1ccccc1F | 0.76%
50 | CCCCNC(=O)c1ccccc1NC(=O)c1ccccc1N(C)S(C)(=O)=O | 2.47%
51 | C[C@@H]1CN([C@H](C)CO)S(=O)(=O)c2ccc(C#CC3CCCCC3)cc2O[C@H]1CN(C)C(=O)Cc1ccncc1 | 2.11%
52 | CCOC(=O)N1CCN(Cc2nc3cc(NC(=O)CC)ccc3n2CC)CC1 | -8.37%
53 | Cc1cccc(NS(=O)(=O)c2cc(Cl)ccc2Cl)n1 | 1.49%
54 | COc1cc(OC)cc(-c2c(-c3cccs3)c3cc(-c4ccc(OC)cc4F)ccc3n2C)c1 | 8.62%
55 | CCCNC(=O)c1cc(C2CCCN(C(=O)c3ccc4c(c3)CCO4)C2)on1 (stereo not drawn) | 2.19%
56 | CC1(C)C(C=C(Cl)Cl)C1C(=O)NC(O)C(=O)c1ccccc1 (stereo not drawn) | 14.5%
57 | COc1ccc(-c2c(C)nn3c(N4CCC(C(=O)N5CCCCC5)CC4)cc(C)nc23)cc1OC | -3.53%
58 | CC(C)(C)OC(=O)C[C@@H]1C/C=C\C[C@@H](CC(=O)N[C@@H](CO)Cc2ccccc2)C(=O)N2CCC[C@H]2COC1=O | -2.9%
